# Test results as given in PubChem BioAssay AID2284364 (EPA ToxCast).
# The source made the active and inactive calls. The calls were made as follows: active = hit-call score of the fitted dose curve at least 0.9, where 1 is the maximum; inactive = score below 0.9.
# Target: Peroxisome proliferator-activated receptor gamma (Homo sapiens) (UniProt P37231)
# Assay: ERF_US_NR_hPPARG: Eurofins (ERF) Nuclear Receptor (NR) Cell Based Protein-Protein Interaction LeadHunter Assay for human Peroxisome Proliferator-activated Receptor-gamma (PPARg) Agonism
# Procedure: ERF_US_NR_hPPARG is a cell-based, single-readout assay that uses extracted gene-proteins in a cell-line assay. Measurements were taken 5 hours after chemical dosing in a 384-well plate. See PPARgamma Human NHR Cell Based Agonist Protein-Protein Interaction Assay, DiscoverX.ERF_US_NR_hPPARG is an assay component calculated from the ERF_US_NR_hPPARG assay. It is designed to measure […] using a type of binding reporter as detected by scintillation counting with radiometry technology.Data from the assay component ERF_US_NR_hPPARG was analyzed at the assay endpoint, ERF_US_NR_hPPARG, in the positive analysis fitting direction relative to DMSO as the negative control and baseline of activity. Using a type of binding reporter, gain-of-signal activity can be used to understand changes in binding as they relate to gene PPARG. To generalize the intended target to other relatable targets, this assay endpoint is annotated to the nuclear receptor intended target family, where the subfamily is non-steroidal.
# Cells were seeded in a total volume of 20 uL into white walled, 384-well microplates and incubated at 37C overnight prior to testing.Briefly, intermediate dilution of sample stocks was performed to generate 5X sample in assay buffer. 5 uL of 5X sample was added to cells and incubated at 37C for 300 minutes. […] The results are expressed as a percent efficacy of the control ligand.
# Chain of Peroxisome proliferator-activated receptor gamma (Homo sapiens) (P37231 whole entry, looked up): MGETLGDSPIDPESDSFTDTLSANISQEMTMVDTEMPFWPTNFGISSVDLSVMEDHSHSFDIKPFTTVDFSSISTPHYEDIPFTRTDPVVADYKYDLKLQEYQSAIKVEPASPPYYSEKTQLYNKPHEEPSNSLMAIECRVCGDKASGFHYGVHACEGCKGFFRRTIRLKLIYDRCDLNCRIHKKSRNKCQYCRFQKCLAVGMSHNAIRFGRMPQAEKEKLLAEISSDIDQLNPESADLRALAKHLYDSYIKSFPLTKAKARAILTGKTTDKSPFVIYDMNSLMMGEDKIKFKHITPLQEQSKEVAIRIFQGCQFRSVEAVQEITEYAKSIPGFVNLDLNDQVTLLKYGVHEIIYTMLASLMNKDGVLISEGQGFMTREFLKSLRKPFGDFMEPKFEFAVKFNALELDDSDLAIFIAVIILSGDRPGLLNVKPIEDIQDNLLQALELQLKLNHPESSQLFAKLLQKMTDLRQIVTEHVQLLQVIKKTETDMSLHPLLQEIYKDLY
smiles,measurement,value
O=S(=O)(O)C(F)(F)C(F)(F)C(F)(F)C(F)(F)C(F)(F)C(F)(F)C(F)(F)C(F)(F)F,outcome,inactive
